This note sets out measurements from ChEMBL document CHEMBL4808148, “HDAC6 screening dataset using tau-based substrate in an enzymatic assay yields selective inhibitors and activators” (2021).

Molecules are shown by their SMILES. Hit rate of the full screen: of about 5,600 compounds, about 390 (7%) showed an effect of 50% or more. The sample as a whole holds a higher share of strong results than the screen did.

The experiment deals with T1, Protein deacetylase HDAC6 (Homo sapiens) (UniProt Q9UBN7).
T1 sequence (whole entry): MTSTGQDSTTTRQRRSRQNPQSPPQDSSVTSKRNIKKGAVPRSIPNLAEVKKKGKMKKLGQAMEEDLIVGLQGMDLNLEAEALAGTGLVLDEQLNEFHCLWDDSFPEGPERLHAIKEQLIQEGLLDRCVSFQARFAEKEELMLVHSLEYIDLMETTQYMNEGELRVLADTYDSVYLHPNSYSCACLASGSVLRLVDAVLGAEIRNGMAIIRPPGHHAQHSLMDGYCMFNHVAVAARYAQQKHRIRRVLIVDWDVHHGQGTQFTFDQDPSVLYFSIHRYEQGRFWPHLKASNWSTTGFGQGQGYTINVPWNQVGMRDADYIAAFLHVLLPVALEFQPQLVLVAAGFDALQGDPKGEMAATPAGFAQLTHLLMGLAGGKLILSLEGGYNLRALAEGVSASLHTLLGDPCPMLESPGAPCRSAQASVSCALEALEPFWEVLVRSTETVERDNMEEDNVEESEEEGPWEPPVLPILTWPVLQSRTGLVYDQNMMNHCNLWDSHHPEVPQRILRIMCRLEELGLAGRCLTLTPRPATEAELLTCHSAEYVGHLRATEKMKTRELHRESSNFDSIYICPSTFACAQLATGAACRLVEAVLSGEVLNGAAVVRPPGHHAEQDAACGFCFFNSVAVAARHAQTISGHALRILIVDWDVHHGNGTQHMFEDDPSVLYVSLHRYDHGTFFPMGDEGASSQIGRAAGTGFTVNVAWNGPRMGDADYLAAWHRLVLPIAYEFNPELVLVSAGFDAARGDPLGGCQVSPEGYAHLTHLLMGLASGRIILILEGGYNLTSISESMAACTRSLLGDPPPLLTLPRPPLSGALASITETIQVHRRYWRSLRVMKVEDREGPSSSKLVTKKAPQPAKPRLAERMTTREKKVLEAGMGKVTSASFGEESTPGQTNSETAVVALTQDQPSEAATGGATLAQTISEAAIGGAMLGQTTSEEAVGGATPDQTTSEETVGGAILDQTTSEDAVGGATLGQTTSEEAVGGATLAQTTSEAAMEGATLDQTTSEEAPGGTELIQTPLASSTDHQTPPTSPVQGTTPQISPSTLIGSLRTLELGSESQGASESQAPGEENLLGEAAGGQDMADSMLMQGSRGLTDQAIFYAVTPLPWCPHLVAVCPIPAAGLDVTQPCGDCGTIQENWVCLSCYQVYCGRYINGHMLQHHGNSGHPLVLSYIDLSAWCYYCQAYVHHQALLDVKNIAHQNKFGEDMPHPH
The following applies: at 10 µM.
A word on the inhibition: it is the drop in the measured response relative to a control, in per cent. `CC(C)(C)c1cc(O)c(C(C)(C)C)cc1O`: the inhibition is 10.7%.

`CCCCC/C=C\C/C=C\C/C=C\CCCCC(=O)O`: the inhibition was 20.4%.

For `O=C(O)/C=C/c1ccc(-c2ccc(O)c(C34CC5CC(CC(C5)C3)C4)c2)cc1`, the inhibition is 30.5%.

As to `Cc1cc(OI)c(C(C)C)cc1-c1cc(C(C)C)c(OI)cc1C`, the inhibition was 7.55%.

As for `CC#CC(=O)N1CCC[C@H]1c1nc(-c2ccc(C(=O)Nc3ccccn3)cc2)c2c(N)nccn12`, the inhibition was 10.6%.

Take `O=C(c1ccc(F)cc1)N1CCC[C@H](c2nc(-c3ccc(F)cc3)no2)C1`: the inhibition turned out to be 10.8%.

Consider `NC1(c2ccc(-c3nc4ccn5c(=O)[nH]nc5c4cc3-c3ccccc3)cc2)CCC1`, for which the inhibition is 12.5%.

On to `COc1ccc2nc3[nH]nc(C)c3c(NCCOCCO)c2c1`, for which the inhibition was 0.89%.

For `Cc1sc(N)c(C(=O)c2cccc(C(F)(F)F)c2)c1C`, the inhibition is 17.1%.

For the compound `C[C@@H]1C(=O)O[C@H]2[C@H](O)C34C5C[C@@H](C(C)(C)C)[C@]36[C@@H](OC(=O)[C@@H]6O)O[C@@]4(C(=O)O5)[C@@]12O` (stereo not given in full), the inhibition was 21%.

On to `Cc1cc(O)c(C(=O)N[C@@H](C(=O)N[C@@H]2C(=O)N3C(C(=O)O)=C(CSc4nnnn4C)CS[C@H]23)c2ccc(O)cc2)cn1`, for which the inhibition was 29%.

With `CC(=O)OCC(=O)[C@@]1(O)CC[C@H]2[C@@H]3CCC4=CC(=O)C=C[C@]4(C)[C@@]3(F)[C@@H](O)C[C@@]21C`, the inhibition was 39.3%.

Regarding `Cc1cc(C)c(N)c(C#Cc2cccc(F)c2)n1`, the inhibition came out at 103%.

As to `Cc1cccc(Nc2ccncc2S(=O)(=O)NC(=O)NC(C)C)c1`, the inhibition came out at -9.9%.

Take `CNCCCOc1cc(F)c(-c2c(Cl)nc3ncnn3c2N[C@@H](C)C(F)(F)F)c(F)c1`: the inhibition was 9.44%.

In the case of `C#Cc1cnc2nc(O)n(C(CC)CC)c2n1`, the inhibition was -6.31%.

For `O=C(Nc1ccccc1-c1cn2c(CN3CCNCC3)csc2n1)c1cnc2ccccc2n1`, the inhibition stood at 55.6%.

Turning to `Cc1cn(C[C@H](N)C(=O)O)c(=O)n(Cc2ccsc2C(=O)O)c1=O`, the inhibition is 14.3%.

Consider `COC(=O)c1csc(C(=O)c2c[nH]c3ccccc23)n1`, for which the inhibition amounted to 47.6%.

In the case of `Nc1nccc2c1ncn2[C@@H]1O[C@H](CO)C(O)C1O` (stereo not given in full), the inhibition came out at 11%.

`O=C(O)c1cc([N+](=O)[O-])ccc1NCCCc1ccccc1`: the inhibition came to 109%.

With `Cc1cc(C)n(-c2cccc([C@H](CC(=O)O)CN3CC[C@@H](CCc4ccc5c(n4)NCCC5)C3)c2)n1`, the inhibition is -4.01%.

Consider `CCCCCCCCCCCCCCCCCCO`, for which the inhibition was 10.8%.

In the case of `COc1cc([C@H]2Oc3cc([C@H]4Oc5cc(O)cc(O)c5C(=O)[C@@H]4O)ccc3O[C@@H]2CO)ccc1O`, the inhibition stood at 15.7%.

For `Cc1ccc([N+](=O)[O-])cc1S(=O)(=O)N(C)C`, the inhibition is 6.18%.

Take `Cn1cc(/C=C2/C(=O)Nc3cccnc32)c2ccccc21`: the inhibition was determined as 99.5%.

Turning to `Cc1nc(C#Cc2ccnc(Cl)c2)c(C)n1-c1ccc(F)cc1`, the inhibition is 5.29%.

On to `COc1ccc2c(c1)-c1nn(CCCN(C)C)c3ccc([N+](=O)[O-])c(c13)N2`, for which the inhibition was found to be 9.03%.

Consider `Nc1cccc(-c2cc3c(Oc4cccc(O)c4)ncnc3[nH]2)c1`, for which the inhibition came out at 55.1%.

`CCCCCCCCCCCCCCCC(=O)N[C@@H](CCC(=O)NCCCC[C@H](NC(=O)[C@H](C)NC(=O)[C@H](C)NC(=O)[C@H](CCC(N)=O)NC(=O)CNC(=O)[C@H](CCC(=O)O)NC(=O)[C@H](CC(C)C)NC(=O)[C@H](Cc1ccc(O)cc1)NC(=O)[C@H](CO)NC(=O)[C@H](CO)NC(=O)[C@@H](NC(=O)[C@H](CC(=O)O)NC(=O)[C@H](CO)NC(=O)[C@@H](NC(=O)[C@H](Cc1ccccc1)NC(=O)[C@@H](NC(=O)CNC(=O)[C@H](CCC(=O)O)NC(=O)[C@H](C)NC(=O)[C@@H](N)Cc1cnc[nH]1)[C@@H](C)O)[C@@H](C)O)C(C)C)C(=O)N[C@@H](CCC(=O)O)C(=O)N[C@@H](Cc1ccccc1)C(=O)N[C@H](C(=O)N[C@@H](C)C(=O)N[C@@H](Cc1c[nH]c2ccccc12)C(=O)N[C@@H](CC(C)C)C(=O)N[C@H](C(=O)N[C@@H](CCCNC(=N)N)C(=O)NCC(=O)N[C@@H](CCCNC(=N)N)C(=O)NCC(=O)O)C(C)C)[C@@H](C)CC)C(=O)O`: the inhibition came to 102%.

Take `N=C(N)S/C=C\C(=O)O`: the inhibition was 6.84%.

`COc1cc(NC(=O)c2ccc(-c3ccc(Cl)cc3)o2)cc(OC)c1`: the inhibition was found to be 1.11%.

As to `CC(=O)c1cc2c(o1)C(=O)c1ccccc1C2=O`, the inhibition turned out to be 25.7%.

Take `Cc1ccc(OCCSc2ncccn2)c(Br)c1`: the inhibition is 99.3%.

With `N#Cc1c(O)c2c(-c3ccc(-c4ccccc4O)cc3)csc2[nH]c1=O`, the inhibition came to 94.5%.

`CCCn1c(=O)[nH]c(=O)c2nc[nH]c21`: the inhibition was 9.19%.

Regarding `O=c1cc(N2CCOCC2)oc2c(-c3cccc4c3sc3ccccc34)cccc12`, the inhibition came to -7.08%.

With `NCCCCCC(O)(P(=O)(O)O)P(=O)(O)O`, the inhibition is 0.9%.

As to `Oc1cccc(O)c1`, the inhibition is 1.38%.

Consider `Cc1ccc(F)c(NC(=O)Nc2ccc(-c3cccc4[nH]nc(N)c34)cc2)c1`, for which the inhibition was 94.5%.

With `O=[N+]([O-])c1cc2nc(O)c(O)nc2cc1[N+](=O)[O-]`, the inhibition was -5.28%.

With `O=C(O)/C=C/c1ccc(O)c(O)c1`, the inhibition was -8.03%.

For `CC(C)(C)C1CCc2c(sc(NC(=O)c3ccco3)c2C(=O)O)C1` (stereo not given), the inhibition stood at 102%.

As to `C[C@H]1NCc2cc(-c3ccc4c(=O)c(C(=O)O)cn(C5CC5)c4c3OC(F)F)ccc21`, the inhibition amounted to 14.9%.

For the compound `COc1c(Nc2ccc(S(C)(=O)=O)nc2C)ncnc1OC1CCN(C(=O)OC(C)C)CC1`, the inhibition is 42.5%.

Consider `O=C(O)c1cnn(-c2nc3cc(OC(F)(F)F)c(Cl)cc3[nH]2)c1`, for which the inhibition worked out at 59.5%.

Take `N#Cc1cccc(C(=O)Nc2cc(-c3ccccc3)nn2-c2ccccc2)c1`: the inhibition was found to be 70%.

Consider `NC(Cc1ccc(Cl)cc1)C(=O)O` (racemic), for which the inhibition was 19.5%.

As to `Cc1ccc2c(c1)C(=O)[C@]1(O)CCN(c3ccccc3)C1=N2`, the inhibition is -8.19%.

For `N=C(N)NCCC(=O)O`, the inhibition was 1.27%.
